Screen size: about 5,400 compounds; about 190 (3.5%) showed an effect of 50% or more. The sample as a whole holds a higher share of strong results than the screen did.

This experiment has as its system Vero-E6. The experiment is described as follows: primary screen, phospholipidosis by LipidTOX staining; higher = more effect of the substance. To be noted: 10 µM. In outline: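 Single-concentration screen at 10 μM, with DMSO 0.1 v/v % and amiodarone 10 μM as controls. Read-out is LipidTOX Red phospholipid staining, which tolerates aldehyde fixation, in Vero-E6 cells.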
`C[C@@]1(O)[C@H](O)[C@@H](CO)O[C@H]1n1cnc2c(O)nc(N)nc21`: the result_ITMP was determined as 7.18%.

As for `CN(C)CCNc1nc2cc(O)ccc2c2c1C(=O)c1ccccc1-2`, the result_ITMP worked out at 76.7%. Regarding `CC(C)c1cnn2c(NCc3ccccc3)cc(NCCCCCCN)nc12`, the result_ITMP stood at 53.6%. Regarding `Nc1ncnc2c1ncn2C1OC2COP(=O)([O-])OC2C1O` (stereo not shown), the result_ITMP stood at -10.8%.

As for `C[C@@]1(CO)[C@H](O)CC[C@@]2(C)[C@H]1CC[C@H]1C[C@@H]3C[C@@]12CC[C@]3(O)CO`, the result_ITMP is given as 0.12%. Next, `C[C@@H]1CCC[C@H](C)N1NC(=O)c1ccc(Cl)c(S(N)(=O)=O)c1`: 3.56%. On to `N#CCc1ccccc1C#Cc1ccc(CCC(=O)O)c(F)c1`, for which the result_ITMP is on record as -8.03%. Next, `CC(C)(C)C(=O)CN1C(=O)[C@H](NC(=O)Nc2cccc(C(=O)O)c2)CN(C2CCCCC2)c2ccccc21`: -0.97%. Next, `N=C(N)SCCc1ccc(OCc2ccc([N+](=O)[O-])cc2)cc1`: 70%; `Clc1ccccc1CN1CCc2sccc2C1`: 5.84%; `c1ccc(CNc2ncnc3nc[nH]c23)cc1`: -8.79%. With `CN1CCN(CCOc2cc(OC3CCOCC3)c3c(Nc4c(Cl)ccc5c4OCO5)ncnc3c2)CC1`, the result_ITMP worked out at 58.5%. Next, `O=S(=O)([O-])Oc1ccc(C(c2ccc(OS(=O)(=O)[O-])cc2)c2ccccn2)cc1`: -7.14%. Next, `CC[N+](CC)(CCNC(=O)C(=O)NCC[N+](CC)(CC)Cc1ccccc1Cl)Cc1ccccc1Cl`: -0.68%; `O=C1NC(c2ccccc2)(c2ccccc2)C(=O)N1COP(=O)([O-])[O-]`: -0.37%; `Clc1cccc(N2CCNCC2)c1`: 4.14%. For the compound `CCCCCCCCC(=O)N[C@H](CN1CCCC1)[C@H](O)c1ccc2c(c1)OCCO2`, the result_ITMP is recorded as 63.4%.

Turning to `CN(C)CC(O)Cn1c2ccc(Br)cc2c2cc(Br)ccc21` (stereo not shown), the result_ITMP is 28.6%. With `C[C@@H]1CC[C@@]2(OC1)O[C@H]1C[C@H]3[C@@H]4CC=C5C[C@@H](O[C@@H]6O[C@H](CO)[C@@H](O[C@@H]7O[C@@H](C)[C@H](O)[C@@H](O)[C@H]7O)[C@H](O)[C@H]6O[C@@H]6O[C@@H](C)[C@H](O)[C@@H](O)[C@H]6O)CC[C@]5(C)[C@H]4CC[C@]3(C)[C@H]1[C@@H]2C`, the result_ITMP is on record as 18.9%.

`C[C@H](NC(=O)CCc1nc2ccccc2c(=O)[nH]1)c1ccccc1` [R4A_0003503_001 / SPE_A63444178]: the result_ITMP is recorded as 0.66%.

With `CCS(=O)c1nc(-c2cccc(OCc3ccccc3)c2)cc(C(F)(F)F)n1` (stereo not shown), the result_ITMP is on record as -1.04%. Take `Cc1nc(Nc2cnn(C3CCNCC3)c2)nc2c1N(C)C(=O)c1cc3ccccc3cc1N2C`: the result_ITMP turned out to be 103%.

With `CNCCC=C1c2ccccc2C=Cc2ccccc21`, the result_ITMP is given as 42.4%.

As to `Cc1cnc(Nc2ccc(OCCN3CCCC3)cc2)nc1Nc1cccc(S(=O)(=O)NC(C)(C)C)c1`, the result_ITMP is 122%. Next, `O=C(O)C[CH2][Ge](=[O])[O][Ge](=[O])[CH2]CC(=O)O`: -3.6%. Next, `CC(=O)N[C@@H]1C[C@H](O)[C@@H](CO)O[C@H]1O[C@H]1[C@H](O)[C@@H](O)[C@H](O)O[C@@H]1C(=O)[O-]`: -0.41%; `C[C@]12CCC(=O)C[C@@H]1CC[C@@H]1[C@@H]2CC[C@]2(C)C=CC[C@@H]12`: -0.52%. As to `CC(=O)NNC(=O)N1Cc2ccccc2Oc2ccc(Cl)cc21`, the result_ITMP is -0.36%. `CC1(C)S[C@@H]2[C@H](NC(=O)Cc3ccccc3)C(=O)N2[C@H]1C(=O)[O-]`: the result_ITMP is -4.24%.

On to `Cc1ccc(C(=O)N(CCCN)[C@@H](c2oc3cc(Cl)ccc3c(=O)c2Cc2ccccc2)C(C)C)cc1`, for which the result_ITMP amounted to 92.7%. Next, `CCN1CCN(C(=O)NC(C(=O)N[C@@H]2C(=O)N3[C@@H]2SC(C)(C)[C@@H]3C(=O)[O-])c2ccccc2)C(=O)C1=O` (stereo partly shown): -2.05%; `O=c1[nH]c2ccccc2n1CCCN1CCN(C(c2ccccc2)c2ccccc2)CC1`: 26.4%; `NC1CCN(c2cccc(Cl)n2)CC1`: 6.27%. Next, `Cn1ncc(Cl)c1-c1cc(C(=O)N[C@H](CN)Cc2cccc(F)c2)sc1Cl`: 69.5%; `CCOc1ccc(/N=C(/C)Nc2ccc(OCC)cc2)cc1`: 3.29%; `C=CC(=O)Nc1cc2c(Nc3ccc(F)c(Cl)c3)ncnc2cc1C#CC(C)(C)N1CCN(C)CC1`: 36.6%. Under `Cc1cc(Nc2ncnc3ccc(-c4ccc(CNCCS(C)(=O)=O)o4)cc23)ccc1Oc1ccn2ncnc2c1` stands 48.5%.

Turning to `COC(=O)[C@@]12OC[C@]34[C@H]([C@@H](O)[C@@H]1O)[C@@]1(C)CC(=O)C(O)=C(C)[C@@H]1C[C@H]3OC(=O)[C@H](OC(=O)/C=C(\C)C(C)C)[C@@H]24`, the result_ITMP is -3.12%. Next, `Cc1onc(O)c1CC(N)C(=O)O` (racemic) [R4A_0004356_001 / SPE_A34716233]: 0.42%. For the compound `CC(CC(C(N)=O)(c1ccccc1)c1ccccc1)N(C)C` (stereo not shown), the result_ITMP is reported as -2.3%. For `C[CH2][Hg][S]c1ccccc1C(=O)[O-]`, the result_ITMP was 6.82%.

Take `C=C[C@]1(C)C[C@@H](OC(=O)CS[C@@H]2C[C@H]3CC[C@@H](C2)N3C)[C@]2(C)[C@H](C)CC[C@]3(CCC(=O)[C@H]32)[C@@H](C)[C@@H]1O`: the result_ITMP is 12.9%. Regarding `CC(C)(C)NCC(O)COc1cccc2c1C[C@H](O)[C@H](O)C2` (mixture of isomers), the result_ITMP is -2.49%. For `CC(C(=O)OC1CC2CCC(C1)N2C)c1ccc(Br)cc1` (stereo not shown), the result_ITMP is listed as 20.6%. Take `O=c1ccc2[nH]cc(C3=CCNCC3)c2[nH]1`: the result_ITMP is -1.73%. Consider `Cc1cc(Nc2ccc(NC(=O)c3ccc(Nc4ccnc5ccccc45)cc3)cc2)nc(N)n1`, for which the result_ITMP is listed as 13.5%. Next, `CCCCOc1ccc(C(=O)Nc2ccc(F)cc2F)cc1`: -8.12%. Next, `CNC(=O)c1ccccc1Nc1nc(Nc2ccc3c(c2OC)CCC[C@H](N2CCN(CCO)CC2)C3)ncc1Cl`: 139%. Under `CN1C2C=C(c3sccc3Br)CC1CC2` (stereo not shown) stands 6.82%; under `C=CC(=O)Nc1cc2c(Nc3ccc(F)c(Cl)c3)ncnc2cc1OCCCN1CCOCC1`, 4.03%. As to `CN1c2c(nc(N)[nH]c2=O)NC[C@@H]1CNc1ccc(C(=O)N[C@@H](CCC(=O)[O-])C(=O)[O-])cc1`, the result_ITMP is reported as -7.73%.

As to `CCN(CC)CCOC(=O)C(c1ccccc1)C1CCCCC1` (stereo not shown), the result_ITMP worked out at 52%.

On to `O=C(O)c1cc(O)c2ccccc2n1`, for which the result_ITMP worked out at 3.47%. Under `C[C@@H](O)[C@H]1C(=O)N2C(C(=O)[O-])=C(S[C@@H]3CN[C@H](C(=O)Nc4cccc(C(=O)O)c4)C3)[C@H](C)[C@H]12` stands -0.24%; under `O=C(c1ccc(OCCN2CCCCC2)cc1)c1c(-c2ccc(O)cc2)sc2cc(O)ccc12`, 74.6%. With `O=C(Nc1ccc(F)cc1)N1CCc2ccccc2C1c1ccc(C(F)(F)F)cc1` (stereo not shown), the result_ITMP is -0.7%. Next, `C[N+](C)(C)CCOP(=O)([O-])OP(=O)([O-])OC[C@H]1O[C@@H](n2ccc(N)nc2=O)[C@H](O)[C@@H]1O`: 10.2%; `O=C(N[C@H]1CN2CCC1CC2)c1cnc2ccsc2c1O`: -2.55%. Next, `Cc1ccc(CC2(O)CCN(CCOc3ccc(O)cc3)CC2)cc1`: -3.85%; `O=C(Nc1ccccc1)Nc1ccc(-c2ccc(C(=O)[C@@H]3CCC[C@H]3C(=O)O)cc2)cc1` [R4A_0000400_001 / SPE_K81614372]: -1.59%. Under `Cn1nccc1Nc1nccc(-c2ccn([C@H](CO)c3ccc(Cl)c(F)c3)c(=O)c2)n1` [R4A_0003897_001 / SPE_K86309810] stands -3.82%. On to `CCC1=C[C@@H]2C[N@](C1)Cc1c([nH]c3ccccc13)[C@@](C(=O)OC)(c1cc3c(cc1OC)N(C)[C@H]1[C@@](O)(C(=O)OC)[C@H](OC(C)=O)[C@]4(CC)C=CCN5CC[C@]31[C@@H]54)C2`, for which the result_ITMP came out at 7.31%. Next, `Cc1cccc(-c2nc(C(C)(C)C)[nH]c2-c2ccc3nccnc3c2)n1`: -5.96%; `Oc1ccc(OCc2ccccc2)cc1`: -11.6%; `CCCCN(CCCC)CCC(O)c1cc2c(Cl)cc(Cl)cc2c2cc(C(F)(F)F)ccc12` (stereo not shown): 68.8%. Under `Nc1ncnc2c1ncn2C1O[C@H](COP(=O)(O)OP(=O)([O-])OP(=O)([O-])O)[C@@H](O)[C@H]1O` (stereo partly shown) stands 6.44%; under `CC(C)N1CCN(c2ccc(C(=O)c3c(-c4ccc(O)cc4)sc4cc(O)ccc34)cc2)CC1`, -7.16%; under `COc1ccc(CNCc2cccc3ccccc23)cc1`, 11.4%. Under `Cc1onc(-c2ccccc2Cl)c1C(=O)N[C@@H]1C(=O)N2[C@@H]1SC(C)(C)[C@@H]2C(=O)[O-]` stands 4.56%; under `O=C([O-])[C@H](O)[C@@H](O)[C@H](O)[C@H](O)C(O)CO` (stereo partly shown), -2.51%; under `C=C1C(=O)O[C@H]2[C@H]1CC/C(C)=C/CC[C@@]1(C)O[C@@H]21` [R4A_0002204_002 / SPE_K34851558], 16.6%.

`Cc1ccc(C(=O)Nc2ccc(CN3CCN(C)CC3)c(C(F)(F)F)c2)cc1C#Cc1cnc2[nH]ncc2c1`: the result_ITMP is listed as 6.57%. Under `CC[C@H]1[C@@H](O)[C@@H]2[C@H](CC[C@]3(C)[C@@H]([C@H](C)CCOS(=O)(=O)[O-])CC[C@@H]23)[C@@]2(C)CC[C@@H](O)C[C@@H]12` stands -1.93%; under `Cc1ccc2nc(N)nc(O)c2c1Sc1ccncc1`, 3.27%; under `CCN(CC)CC1CCN(c2ncc3ncnc(Nc4ccc(F)c(Cl)c4)c3n2)CC1`, 97%. Turning to `CC(N)Cc1c[nH]c2ccc(OCc3cccs3)cc12` (stereo not shown), the result_ITMP turned out to be 55.2%. Under `C[C@@H]1CCCN1CCc1cc2cc(-c3ccc(C#N)cc3)ccc2o1` stands 66.8%. Under `O=C1NCN(c2ccccc2)C12CCN(CCCC(c1ccc(F)cc1)c1ccc(F)cc1)CC2` stands 1.98%; under `COc1ccc(Cl)c(Nc2ncnc3cc(OCC4CCN(C)CC4)c(OC)cc23)c1`, 9.6%.

Values taken from article PMC13083723 (Patterns, 2026).
